Data reported in PubChem BioAssay (EPA / NIEHS).
Active and inactive are the calls of the source. Rule for the calls: active = hit-call score of the fitted dose curve at least 0.9, where 1 is the maximum; inactive = score below 0.9.

read-out: growth arrest and DNA damage 45 (GADD45A), GADD45A (gene 1647); assay: LTEA_HepaRG_GADD45A: Life Technologies and Expression Analysis (LTEA) Assay for growth arrest and DNA damage 45 (GADD45A) using HepaRG (AID 2283458); conditions: mRNA level, 48 h; actives raise or lower the signal
Experimental: LTEA_HepaRG is a cell based, multiplexed-readout assay that uses HepaRG, a human liver cell line, with measurements taken at 48 hours after chemical dosing on a 96-well plate.LTEA_HepaRG_GADD45A is one of 102 assay component(s) measured in the LTEA HepaRG cell culture assay. It is a marker of Oxidative Stress.Data from the assay component LTEA_HepaRG_GADD45A was analyzed into 1 endpoint. This assay endpoint, LTEA_HepaRG_GADD45A, was analyzed with bidirectional fitting relative to DMSO as the negative control and baseline of activity. Using a type of inducible reporter, measures of mRNA induction for gain or loss-of-signal activity can be used to understand regulation of transcription factor activity. To generalize the intended target to other relatable targets, this assay endpoint is annotated to the cell cycle intended target family, where the subfamily is Oxidative Stress.
A total of 1060 chemcials from the ToxCast library were tested in eight-point concentration-response experiments. Cell culture and cytotoxicity assays were conducted at Thermo Fisher Scientific's Custom Services facility (Madison, WI). A single lot of human HepaRG cells (Thermo Fisher Scientific, Frederick, MD) was used for the cell culture experiments. 96-well format collagen type I coated plates of human HepaRG cells were prepared using established methods. Briefly, cryopreserved HepaRG cells were thawed, plated at a density of approximately 100,000 cells/well in HepaRG Thaw, Plate, and General Purpose media (HPRG770, Thermo Fisher Scientific), and incubated for 48 hours. 0.5% DMSO was selected as vehicle control to balance the requisite need of DMSO in HepaRG cultures to maintain differentiation (for example, baseline metabolism, proportions of hepatocytes vs. cholangiocytes), while enabling further hepatic receptor pathway activation (for example, PXR and CAR) in response to chemical exposure. 48 hours after plating, the culture medium was replaced with HepaRG Serum-Free Incudtion Media. Cells were exposed to each test chemical in duplicate and maintained in CO2 incubators for another 48 hours. Chemical plates were thawed to room temperature and 200x concentrations of treatment groups were prepared. 8-point conentration-reponse curves were made with the highest exposure at 100 uM, followed by half-log dilutions, all in 0.5% DMSO. Each test plate contained variouse controls, induction positive controls (1mM phenobarbital), cytotoxicity positive controls ([…] aflatoxin B1), vehicle controls (0.5% DMSO), and total lysis controls (0.5% DMSO). Cell morphology images were taken using an Essen IncuCyte FLR automated microscope, with six 96-well plates imaged in about 24 minutes. Images were captured and exported and JPEG files. Spent culture media was transfered to black-well plates for the LDH assay, and remaining media was sorted at -80 C for later use. Cells were treated with RLT buffer and frozen until shipped for gene expression analysis. Total RNA was isolated from the cell suspension in 75 uL of Buffer RLT (Qiagen, Germantown, MD 20874) by Quintiles/Expression Analysis (Durham, NC) using a custom isolation procedure. Total RNA from each plate well was transferred to a preamplification plate. Fluidigm's 96.96 Dynamic ArrayTM (Fluidigm, Amsterdam, the Netherlands) technology was used for gene expression analyses by quantitative reverse transcription polymerase chain reaction (qRT-PCR, performed by Quintiles/Expression Analysis, Durham, NC)89. Standard TaqManTM Assays (Applied Biosystems/ThermoFisher Scientific, Foster City, CA) were used to assess the expression of 93 genes selected based on their selectivity and sensitivity to important hepatic receptors known to be modulated by environmental chemicals; importance in human hepatocyte functionality; and hepatotoxicity. […]

Row | SMILES | outcome | AC50
1 | Cc1ccc(N(C)C)cc1 | inactive | –
2 | COc1ccc(S(=O)(=O)N2C(=O)[C@@](c3ccccc3OC)(N3C[C@H](O)C[C@H]3C(=O)N(C)C)c3cc(Cl)ccc32)c(OC)c1 | – | 87.9 µM (active)
3 | COCCOC[C@H](CC1(C(=O)NC2CCC(C(=O)O)CC2)CCCC1)C(=O)Oc1ccc2c(c1)CCC2 (stereo not given in full) | inactive | –
4 | CCCCCC(=O)O | inactive | –
5 | CC(=O)OCCOCCOCCOC(C)=O | inactive | –
6 | C1CCC(SSC2CCCCC2)CC1 | inactive | –
7 | O=C(O)CCCCC(=O)O | inactive | –
8 | CCCCC(CC)COC(=O)CC(C(=O)OCC(CC)CCCC)S(=O)(=O)O (stereo not given) | – | 93.9 µM (active)
9 | O=c1c(O)c(-c2ccc(O)c(O)c2)oc2cc(O)cc(O)c12 | inactive | –
10 | CCOC(=O)C(C)(C)Oc1ccc(Cl)cc1 | inactive | –
11 | Cc1cc(=O)[nH]c(=S)[nH]1 | inactive | –
12 | O=C(N[C@@H](Cc1ccccc1)[C@@H](O)C(=O)N1C[C@@H](O)[C@@H](O)C1)c1cc2cc(Cl)ccc2[nH]1 | inactive | –
13 | O=C(OCCCCCOC(=O)c1ccccc1)c1ccccc1 | – | 2.13 µM (active)
14 | CCCCCCCCCCCC(=O)OC | inactive | –
15 | O=c1[nH]cc(F)c(=O)[nH]1 | inactive | –
16 | CC(=O)OC/C=C(\C)CCC=C(C)C | inactive | –
17 | CCCCOC(=O)CCCCCCCCC(=O)OCCCC | inactive | –
18 | Nc1ccc(S(=O)(=O)c2ccc(N)cc2)cc1 | inactive | –
19 | NS(=O)(=O)c1cc2c(cc1Cl)NCNS2(=O)=O | inactive | –
20 | CCCCCCCCCCCCCO | inactive | –

Row | SMILES | outcome | AC50
21 | Cc1nc(-c2ccc3c(c2)CCN(CCC2CCC(NC(=O)/C=C/c4ccc(F)cc4)CC2)CC3)no1 (stereo not given) | inactive | –
22 | CCOC(=O)CCC(=O)OCC | inactive | –
23 | Cc1ccc2ncccc2c1 | inactive | –
24 | CCCCN(CCCC)CCCC | inactive | –
25 | Cc1nc(C)nc(N2C[C@@H](C)N(c3ccnc([C@@H](C)O)n3)[C@@H](C)C2)n1 | inactive | –
26 | Cc1cccc(Nc2cc(Cl)nc(SCC(=O)O)n2)c1C | inactive | –
27 | COc1ccc(C)cc1N | inactive | –
28 | Nc1ccccc1N | – | 50 µM (active)
29 | Cc1c(C(=O)O)c(O)cc2c1C(=O)c1c(O)c([C@@H]3O[C@H](CO)[C@@H](O)[C@H](O)[C@H]3O)c(O)c(O)c1C2=O | inactive | –
30 | Nc1ccc2c(c1)C(=O)c1ccccc1C2=O | inactive | –
31 | Cc1cccc([N+](=O)[O-])c1C | inactive | –
32 | C[Si]1(C)O[Si](C)(C)O[Si](C)(C)O[Si](C)(C)O1 | inactive | –
33 | Cc1oc(-c2ccccc2)nc1CCOc1cccc2c1ccn2CCC(=O)O | – | 75.2 µM (active)
34 | CCCCCCCC=O | inactive | –
35 | CCCCCCC(=O)OCC | inactive | –
36 | NCC1(Cc2noc(=O)[nH]2)CCCCC1 | inactive | –
37 | Cc1ccc(Cl)cc1 | inactive | –
38 | NC(=O)Cn1c(=O)cc(CCN2CCN(c3nccc4sccc34)CC2)c2ccc(F)cc21 | inactive | –
39 | Clc1cc(Cl)c(Cl)cc1Cl | inactive | –
40 | CC(=O)Oc1ccccc1C(=O)O | inactive | –
